From the supplement of paper PMC10849652
The full data set covers some 8,800 targets. This sample favours those with a hit. About 0.5% of all pairs of compound and target were hits. A number with no mark means an inactive call.

Tests used:
Assay in all cases: log2 fold change, soluble protein after heating vs DMSO (PISA); higher = thermal stabilisation; K562 lysate, 10 uM; active = over 0.2 and 3.5 SD of the protein, either way, in both replicates (recomputed)
vemurafenib = compound: CCCS(=O)(=O)Nc1ccc(F)c(C(=O)c2c[nH]c3ncc(-c4ccc(Cl)cc4)cc23)c1F [vemurafenib]
Procedure, shortened: (§1)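 A 30 min treatment with 10 μM compound was applied to crude K562 extract at 1 mg/mL protein in PBS pH 7.4 with 1 mM MgCl2. Heating for 3 min spanned 48°C-58°C, after which aliquots were pooled, adjusted to 0.5% NP-40 at 4°C and spun at 21,000xg for 90 min. TMTpro 16plex LC-MS/MS of the supernatant, with channel sums equalised, gave values recorded as log-two fold change in thermal stability against solvent controls, from duplicates.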

[1] = compound: CCCS(=O)(=O)Nc1ccc(F)c(C(=O)c2c[nH]c3ncc(Cl)cc23)c1F
Procedure, shortened: as §1

barasertib = compound: CCN(CCCOc1ccc2c(Nc3cc(CC(=O)Nc4cccc(F)c4)[nH]n3)ncnc2c1)CCOP(=O)(O)O [barasertib]
Procedure, shortened: as §1

[2] = compound: CC[C@@H]1C(=O)N(C)c2cnc(Nc3ccc(C(=O)NC4CCN(C)CC4)cc3OC)nc2N1C1CCCC1
Procedure, shortened: as §1

volasertib = compound: CC[C@@H]1C(=O)N(C)c2cnc(Nc3ccc(C(=O)N[C@H]4CC[C@H](N5CCN(CC6CC6)CC5)CC4)cc3OC)nc2N1C(C)C [volasertib]
Procedure, shortened: as §1

[3] = compound: CCn1c(C(=O)N(C2CC2)C2CC2)cc2c3c(ncn3C)c(Nc3cc(C)n(C)n3)nc21
Procedure, shortened: as §1

[4] = compound: CCn1cc(-c2ccnc3[nH]c(-c4cccc(CN(C)C)c4)cc23)c(-c2ccc(NC(=O)N(C)C)cc2)n1
Procedure, shortened: as §1

[5] = compound: CN1CCC(CNc2ccc3ncc(-c4cccc(OC(F)(F)F)c4)n3n2)CC1
Procedure, shortened: as §1

saracatinib = compound: CN1CCN(CCOc2cc(OC3CCOCC3)c3c(Nc4c(Cl)ccc5c4OCO5)ncnc3c2)CC1 [saracatinib]
Procedure, shortened: as §1

sotrastaurin = compound: CN1CCN(c2nc(C3=C(c4c[nH]c5ccccc45)C(=O)NC3=O)c3ccccc3n2)CC1 [sotrastaurin]
Procedure, shortened: as §1

Sequence of UniProt O75911 (O75911 whole entry, looked up): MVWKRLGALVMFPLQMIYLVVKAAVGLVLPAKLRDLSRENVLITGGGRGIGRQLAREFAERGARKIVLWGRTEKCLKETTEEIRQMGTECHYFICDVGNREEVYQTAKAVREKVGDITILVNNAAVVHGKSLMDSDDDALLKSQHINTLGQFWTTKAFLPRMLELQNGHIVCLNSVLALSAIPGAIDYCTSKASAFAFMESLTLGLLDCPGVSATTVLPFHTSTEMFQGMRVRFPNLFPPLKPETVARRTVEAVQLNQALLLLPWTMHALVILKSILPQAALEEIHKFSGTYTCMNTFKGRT
Sequence of UniProt P39880 (P39880 whole entry, looked up): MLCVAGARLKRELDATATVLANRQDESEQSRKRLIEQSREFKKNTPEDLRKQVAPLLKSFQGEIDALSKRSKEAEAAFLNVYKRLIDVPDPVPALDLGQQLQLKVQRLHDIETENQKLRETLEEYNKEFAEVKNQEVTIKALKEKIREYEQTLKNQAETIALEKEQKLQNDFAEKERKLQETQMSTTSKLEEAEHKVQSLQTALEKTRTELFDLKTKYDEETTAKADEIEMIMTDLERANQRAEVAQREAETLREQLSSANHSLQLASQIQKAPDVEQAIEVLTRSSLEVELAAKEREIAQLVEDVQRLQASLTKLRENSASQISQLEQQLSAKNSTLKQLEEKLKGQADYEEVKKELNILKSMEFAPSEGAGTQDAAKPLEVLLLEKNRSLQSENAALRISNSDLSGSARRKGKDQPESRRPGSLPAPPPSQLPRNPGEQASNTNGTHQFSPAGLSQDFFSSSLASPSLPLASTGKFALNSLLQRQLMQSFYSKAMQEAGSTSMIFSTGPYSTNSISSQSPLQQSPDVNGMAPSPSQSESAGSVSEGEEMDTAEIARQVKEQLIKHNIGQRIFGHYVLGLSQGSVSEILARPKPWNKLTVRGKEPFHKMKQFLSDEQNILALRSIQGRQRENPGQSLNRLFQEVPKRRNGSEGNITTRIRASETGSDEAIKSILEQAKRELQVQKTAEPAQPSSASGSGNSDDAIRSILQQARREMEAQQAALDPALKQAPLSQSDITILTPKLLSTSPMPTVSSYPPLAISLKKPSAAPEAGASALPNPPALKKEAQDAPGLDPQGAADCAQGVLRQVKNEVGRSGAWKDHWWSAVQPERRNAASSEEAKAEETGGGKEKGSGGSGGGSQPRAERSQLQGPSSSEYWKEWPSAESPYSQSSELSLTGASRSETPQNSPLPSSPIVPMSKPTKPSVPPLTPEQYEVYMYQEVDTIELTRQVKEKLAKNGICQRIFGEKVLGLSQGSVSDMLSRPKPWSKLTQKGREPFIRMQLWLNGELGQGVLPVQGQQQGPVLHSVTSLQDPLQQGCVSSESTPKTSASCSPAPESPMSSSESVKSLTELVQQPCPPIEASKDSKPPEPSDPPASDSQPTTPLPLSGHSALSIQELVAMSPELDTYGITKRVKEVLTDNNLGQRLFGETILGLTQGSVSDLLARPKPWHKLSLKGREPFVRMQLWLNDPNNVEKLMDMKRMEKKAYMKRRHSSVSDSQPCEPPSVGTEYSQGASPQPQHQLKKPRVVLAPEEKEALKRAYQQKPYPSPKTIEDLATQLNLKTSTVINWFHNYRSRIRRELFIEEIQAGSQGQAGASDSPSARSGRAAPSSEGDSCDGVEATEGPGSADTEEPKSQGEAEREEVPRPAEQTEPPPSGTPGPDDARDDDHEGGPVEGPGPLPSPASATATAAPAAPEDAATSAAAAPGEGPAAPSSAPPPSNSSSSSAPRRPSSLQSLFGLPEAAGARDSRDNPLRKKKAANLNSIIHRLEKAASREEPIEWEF
Sequence of UniProt Q8IY22 (Q8IY22 whole entry, looked up): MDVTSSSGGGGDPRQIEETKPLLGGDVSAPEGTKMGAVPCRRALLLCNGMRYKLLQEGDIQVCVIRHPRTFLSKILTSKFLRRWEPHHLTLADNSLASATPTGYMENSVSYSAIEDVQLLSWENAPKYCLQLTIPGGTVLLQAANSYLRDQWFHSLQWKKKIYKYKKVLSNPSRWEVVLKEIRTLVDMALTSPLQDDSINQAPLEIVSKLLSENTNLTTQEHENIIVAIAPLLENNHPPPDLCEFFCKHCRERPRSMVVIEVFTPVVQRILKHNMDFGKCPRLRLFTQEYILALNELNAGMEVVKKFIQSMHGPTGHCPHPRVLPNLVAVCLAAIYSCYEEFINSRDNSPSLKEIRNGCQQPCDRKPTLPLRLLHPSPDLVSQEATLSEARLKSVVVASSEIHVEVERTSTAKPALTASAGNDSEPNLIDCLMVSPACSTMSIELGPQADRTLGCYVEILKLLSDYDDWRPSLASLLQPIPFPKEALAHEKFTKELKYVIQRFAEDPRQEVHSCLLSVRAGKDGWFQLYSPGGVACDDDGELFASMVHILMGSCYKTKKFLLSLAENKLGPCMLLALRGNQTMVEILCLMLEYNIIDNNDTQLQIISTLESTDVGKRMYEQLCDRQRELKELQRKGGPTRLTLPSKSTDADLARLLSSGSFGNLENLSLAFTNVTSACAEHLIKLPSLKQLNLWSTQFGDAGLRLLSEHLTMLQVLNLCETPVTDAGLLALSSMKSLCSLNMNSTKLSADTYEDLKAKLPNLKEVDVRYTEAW
Sequence of UniProt Q96EP5 (Q96EP5 whole entry, looked up): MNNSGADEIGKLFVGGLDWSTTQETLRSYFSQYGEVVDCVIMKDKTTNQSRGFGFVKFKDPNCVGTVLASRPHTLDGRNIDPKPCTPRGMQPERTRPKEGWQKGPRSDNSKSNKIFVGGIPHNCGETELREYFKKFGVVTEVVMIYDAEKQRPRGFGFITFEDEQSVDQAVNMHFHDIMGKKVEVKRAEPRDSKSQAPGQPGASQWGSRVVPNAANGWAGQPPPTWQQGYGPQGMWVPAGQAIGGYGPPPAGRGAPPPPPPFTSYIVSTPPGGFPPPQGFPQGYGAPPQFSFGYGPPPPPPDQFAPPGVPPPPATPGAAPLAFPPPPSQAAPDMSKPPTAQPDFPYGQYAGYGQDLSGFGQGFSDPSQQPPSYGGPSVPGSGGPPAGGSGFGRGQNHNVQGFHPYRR
Sequence of UniProt Q6UWP2 (Q6UWP2 whole entry, looked up): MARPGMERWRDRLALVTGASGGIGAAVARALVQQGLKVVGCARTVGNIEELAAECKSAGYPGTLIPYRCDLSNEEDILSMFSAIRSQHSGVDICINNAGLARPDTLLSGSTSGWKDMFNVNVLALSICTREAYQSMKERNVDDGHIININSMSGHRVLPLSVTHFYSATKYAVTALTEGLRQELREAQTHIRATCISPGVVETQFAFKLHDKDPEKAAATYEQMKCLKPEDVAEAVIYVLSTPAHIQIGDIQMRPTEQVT
Sequence of UniProt P29373 (P29373 whole entry, looked up): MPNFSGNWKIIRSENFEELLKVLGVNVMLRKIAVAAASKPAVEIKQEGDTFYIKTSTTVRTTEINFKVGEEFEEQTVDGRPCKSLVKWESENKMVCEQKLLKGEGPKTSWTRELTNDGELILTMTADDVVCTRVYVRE
Sequence of UniProt Q07973 (Q07973 whole entry, looked up): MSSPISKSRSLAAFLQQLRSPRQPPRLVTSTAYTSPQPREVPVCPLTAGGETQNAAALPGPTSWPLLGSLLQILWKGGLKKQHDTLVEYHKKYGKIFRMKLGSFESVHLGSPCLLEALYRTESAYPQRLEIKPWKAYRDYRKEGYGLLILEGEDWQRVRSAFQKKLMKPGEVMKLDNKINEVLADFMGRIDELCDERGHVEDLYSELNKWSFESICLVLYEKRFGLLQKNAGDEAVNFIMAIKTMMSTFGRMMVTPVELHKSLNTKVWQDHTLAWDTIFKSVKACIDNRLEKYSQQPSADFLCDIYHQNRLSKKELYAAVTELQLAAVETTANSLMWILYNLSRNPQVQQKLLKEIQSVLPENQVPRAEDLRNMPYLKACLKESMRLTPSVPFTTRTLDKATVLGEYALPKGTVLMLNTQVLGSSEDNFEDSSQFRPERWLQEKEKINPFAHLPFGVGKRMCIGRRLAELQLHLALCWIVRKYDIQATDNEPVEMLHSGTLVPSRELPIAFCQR
Sequence of UniProt Q96LJ7 (Q96LJ7 whole entry, looked up): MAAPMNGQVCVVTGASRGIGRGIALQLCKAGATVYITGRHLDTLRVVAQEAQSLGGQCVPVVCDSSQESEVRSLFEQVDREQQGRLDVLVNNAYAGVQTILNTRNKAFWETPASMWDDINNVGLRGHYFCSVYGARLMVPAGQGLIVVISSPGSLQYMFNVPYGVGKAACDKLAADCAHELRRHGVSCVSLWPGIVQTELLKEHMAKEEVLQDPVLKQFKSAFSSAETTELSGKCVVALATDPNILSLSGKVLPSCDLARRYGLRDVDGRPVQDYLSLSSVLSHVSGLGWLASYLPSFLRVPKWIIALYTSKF
Sequence of UniProt Q92989 (Q92989 whole entry, looked up): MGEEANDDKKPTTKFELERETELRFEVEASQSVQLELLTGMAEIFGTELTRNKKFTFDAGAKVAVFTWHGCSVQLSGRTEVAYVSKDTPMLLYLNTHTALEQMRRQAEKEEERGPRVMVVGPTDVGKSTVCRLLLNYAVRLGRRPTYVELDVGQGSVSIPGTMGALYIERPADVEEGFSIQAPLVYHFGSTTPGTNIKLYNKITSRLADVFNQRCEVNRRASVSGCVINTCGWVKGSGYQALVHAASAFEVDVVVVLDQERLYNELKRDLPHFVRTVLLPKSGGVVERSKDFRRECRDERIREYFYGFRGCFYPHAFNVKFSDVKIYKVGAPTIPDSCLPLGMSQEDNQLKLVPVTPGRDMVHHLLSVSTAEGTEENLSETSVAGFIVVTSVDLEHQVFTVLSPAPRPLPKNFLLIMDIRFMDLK
Sequence of UniProt O75208 (O75208 whole entry, looked up): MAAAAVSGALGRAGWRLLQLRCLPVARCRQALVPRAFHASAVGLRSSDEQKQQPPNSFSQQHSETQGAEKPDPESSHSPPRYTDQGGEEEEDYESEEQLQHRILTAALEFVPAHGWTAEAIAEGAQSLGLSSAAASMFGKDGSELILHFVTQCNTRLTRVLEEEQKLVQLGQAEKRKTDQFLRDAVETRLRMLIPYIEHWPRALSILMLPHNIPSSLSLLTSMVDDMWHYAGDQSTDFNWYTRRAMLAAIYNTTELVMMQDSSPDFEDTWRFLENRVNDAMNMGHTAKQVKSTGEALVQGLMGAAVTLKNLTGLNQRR

Target	log2 fold change (vemurafenib)	log2 fold change [1]	log2 fold change (barasertib)	log2 fold change [2]	log2 fold change (volasertib)	log2 fold change [3]	log2 fold change [4]	log2 fold change [5]	log2 fold change (saracatinib)	log2 fold change (sotrastaurin)
DES (UniProt P17661)	0.084	0.008	-0.001	0.045	0.058	-0.026	-0.434 (active)	0.149	0.106	-0.012
DHRS11 (UniProt Q6UWP2)	0.015	0.007	0	-0.019	-0.026	0.023	-0.03	0.025	0.013	0.004
COQ8A (UniProt Q8NI60)	0.036	-0.009	0.134	0.026	-0.026	-0.029	-0.214	0.573 (active)	0.697 (active)	0.016
DARS (UniProt P14868)	0.02	0.021	0.021	-0.099	-0.043	0.062	0.026	-0.012	0.018	0.011
CHORDC1 (UniProt Q9UHD1)	0.017	-0.003	-0.029	0.009	0.02	0.002	0.288 (active)	-0.003	-0.006	-0.036
CUX1 isoform 3 (UniProt P39880)	0.059	-0.012	-0.011	0.028	-0.004	-0.006	0.107	-0.152	0.018	0.029
CUEDC2 (UniProt Q9H467)	0.06	0.001	0.026	0.038	0.027	-0.084	0.694 (active)	-0.07	0.002	0
DOK1 (UniProt Q99704)	0.028	0.061	-0.027	-0.113	-0.026	0.021	-0.055	0.101	0.024	0.029
COQ9 (UniProt O75208)	-0.023	0.126	0.275 (active)	0	-0.012	0.002	0.015	-0.066	-0.001	-0.101
CSDE1 isoform 4 (UniProt O75534)	-0.002	0.004	0.01	-0.083	-0.041	0.028	0.069	-0.066	0.003	-0.018
DHRS1 (UniProt Q96LJ7)	0.436	0.187	0.053	-0.045	0.012	-0.029	-0.042	-0.05	0.001	0.026
DNAJC5 (UniProt Q9H3Z4)	0.001	-0.02	0.008	-0.031	0.012	0.015	-0.476 (active)	0.243	0.01	0.041
CNDP2 (UniProt Q96KP4)	0.01	0.023	-0.01	0.11	0.041	-0.032	-0.343 (active)	0.278 (active)	0.01	0.013
CXXC1 isoform 2 (UniProt Q9P0U4)	-0.029	-0.117	-0.02	-0.256	-0.027	0.031	-0.072	0.041	-0.066	-0.04
CLP1 (UniProt Q92989)	-0.035	0	0.03	-0.045	-0.05	0.015	-0.13	0.096	0.115	0.036
CIB1 (UniProt Q99828)	0.096	0.027	0.155	-0.013	0.008	-0.047	-0.028	-0.028	0.017	-0.077
CLASP2 isoform 3 (UniProt O75122)	0.054	-0.002	0.02	0.015	-0.006	0.013	-0.162	0.093	0.011	0.01
CSK (UniProt P41240)	0.43	0.304	0.187	-0.046	-0.09	-0.068	0.015	0.096	0.37	-0.043
DAZAP1 (UniProt Q96EP5)	0.036	0.043	-0.017	0.016	0.011	0.065	0.129	0.032	0.003	-0.109
DDB2 (UniProt Q92466)	-0.073	0.001	0.025	0.015	-0.003	0	0.006	0.019	-0.022	0.075
DENND4A isoform 2 (UniProt Q7Z401)	-0.024	0.024	0.029	0.011	-0.069	0.004	-0.132	0.099	0.059	0.025
CRABP2 (UniProt P29373)	0.128	0.007	0.528	-0.139	0.026	-0.005	0.089	-0.003	0.092	0.001
DHCR7 (UniProt Q9UBM7)	-0.02	0.004	0.029	-0.061	-0.036	0.025	-0.033	-0.069	0.017	-0.041
CUL1 (UniProt Q13616)	-0.008	0.001	-0.011	0.034	0.029	0.004	-0.013	0.029	-0.023	-0.029
CMIP (UniProt Q8IY22)	0.009	0.023	0.04	-0.055	-0.057	0.043	-0.043	-0.054	0.014	0.017
DDA1 (UniProt Q9BW61)	-0.02	0.038	-0.004	0.003	0	0.046	0	-0.023	0.019	-0.025
DNAJC1 (UniProt Q96KC8)	-0.019	0.006	0.053	0.017	-0.012	0.067	0.033	-0.293 (active)	0.029	-0.002
DCTN1 (UniProt Q14203)	-0.025	0.008	0.021	-0.021	-0.048	0.002	0.034	-0.034	0.029	-0.003
CYP24A1 (UniProt Q07973)	0.065	-0.01	-0.055	0.166	0.006	-0.212	-0.499 (active)	0.268	0.056	0
DHRS3 (UniProt O75911)	0.082	0.012	-0.01	-0.03	0.033	-0.041	-0.061	0.034	0.029	0.013
